PubChem BioAssay (NCI)
About 83,000 compounds went through this panel and 20% of them were active in at least one assay; those are over-represented in the sample as a whole.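 96-well plates, one dose, 48 hours. Percent growth reported; active if below 10.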 Values without a mark were called inactive.

These compounds were tested on HOP-62 NSCLC (assay: NCI-60 one-dose screen, 48 h (100 = growth as untreated, 0 = no growth, -100 = all killed)). Conditions: 10 µM.
With COc1ccc(-c2ccccc2)cc1C(=O)c1ccc(-c2ccccc2)cc1 the growth was 70.4%.
Work on O=C1CC[C@@H](C(=O)N[C@H]2CSSC[C@@H](C(=O)N/C=C/c3ccc(O)cc3)NC(=O)[C@H](Cc3ccccc3)NC(=O)[C@@H]3CCCN3C(=O)[C@@H]3CCCN3C2=O)N1 yielded a growth of 78.2%.
COc1ccc2nc(C)cc(Nc3ccc(Cl)cc3)c2c1 gave a growth of 104%.
For CC(=O)OC1Oc2ccccc2-c2oc(=O)c(-c3cc(=O)oc4cc(O)ccc34)cc21 (stereo not given), the growth was 93.8%.
Compound O=C(NCCc1nccs1)c1cnc2c(S)cccc2c1 has a growth of 29.3%.
Work on COc1ccccc1Cn1cc2c(c1-c1ccccc1)CCc1cnoc1-2 yielded a growth of 34.7%.
FC(F)(F)c1ccc(-c2cnc(Cl)nc2NC2CCCCCC2)cc1 gave a growth of 33.4%.
Compound C[C@]12CC[C@H]3[C@@H](CCC4=CC(=O)CC[C@@]43C)[C@@H]1CC[C@@H]2c1csc(N)n1 has a growth of 70.2%.
In the case of COc1ccc(COC(=O)CC(C)C)cc1, the growth is reported as 106%.
Compound CCOC(=O)c1cc2c(n1Cc1ccccc1)-c1oncc1CC2 has a growth of 92.5%.
With CCCCCCCCCCCCCCCCCBr the growth was 104%.
For CS(=O)(=O)Nc1ccc([N+](=O)[O-])cc1Oc1ccccc1, the growth was 93%.
Oc1ccccc1-c1nnc(Cn2c(Cc3cccc4ccccc34)nc3ccccc32)o1 gave a growth of 87.6%.
Compound O=NN(CC(=O)N/N=C/C=C\c1ccccc1)CC(=O)N/N=C/C=C/c1ccccc1 has a growth of 69.6%.
With O=C(OCc1ncc(-c2ccc(C(F)(F)F)cc2)c(NC2CCCCCC2)n1)c1c(F)c(F)c(F)c(F)c1F the growth was 83.5%.
